Counter-ions that a name gives are not always drawn. ± gives the standard deviation of the averaged measurements.
Tested on: E. coli TESEC Mtb DapB
Assay: growth (OD600 after 10 h); higher = more growth (less inhibition)
Details: arabinose induction (level): High; compound 0.1 mM; raw OD600 reference: median of DMSO wells […], cell-free background 0.041
Protocol: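 TESEC E. coli strains in which the native enzyme is deleted and replaced by arabinose-inducible Mtb Asd, DapB, CysH or TrpD, each grown in its selective medium. Strains were screened against the Prestwick library at 0.1 mM and 1% DMSO in 384-well format at low and high arabinose induction. Growth is read as OD600 after 10 h in triplicate.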

SMILES | growth
Cc1nnc(SCC2=C(C(=O)O)N3C(=O)[C@@H](NC(=O)Cn4cnnn4)[C@H]3SC2)s1 [Cefazolin sodium salt] | 0.192 ± 0.0067
COc1ccc(CN(CCN(C)C)c2ccccn2)cc1 [Pyrilamine maleate] | 0.188 ± 0.017
CC(=O)Nc1ccc(O)cc1 [Acetaminophen] | 0.215 ± 0.018
c1ccc([C@H]2CN3CCSC3=N2)cc1 [Levamisole hydrochloride] | 0.182 ± 0.0088
Brc1c(NC2=NCCN2)ccc2nccnc12 [Brimondine L-Tartrate] | 0.19 ± 0.02
Cc1ccc2c(c1)c1c3n2CCNC3CCC1 (stereo not given) [Pirlindole mesylate] | 0.18 ± 0.0019
CC(C)[C@H](N)C(=O)OCCOCn1cnc2c(=O)nc(N)[nH]c21 [Valacyclovir hydrochloride] | 0.179 ± 0.011
CO[C@H]1/C=C/O[C@@]2(C)Oc3c(C)c(O)c4c(O)c(c5c(nc6cc(C)ccn65)c4c3C2=O)NC(=O)/C(C)=C\C=C\[C@H](C)[C@H](O)[C@@H](C)[C@@H](O)[C@@H](C)[C@H](OC(C)=O)[C@@H]1C [Rifaximin] | 0.103 ± 0.089
CCCCC1C(=O)N(c2ccccc2)N(c2ccc(O)cc2)C1=O (stereo not given) [Oxyphenbutazone] | 0.204 ± 0.019
Nc1ccc(/N=N/c2ccccc2)c(N)n1 [Phenazopyridine hydrochloride] | 0.196 ± 0.01
CN1CCCN(C(c2ccccc2)c2ccc(Cl)cc2)CC1 (stereo not given) [Homochlorcyclizine dihydrochloride] | 0.169 ± 0.0068
CCCCOc1ccc(OCCCN2CCOCC2)cc1 [Pramoxine hydrochloride] | 0.183 ± 0.014
Cc1noc(NS(=O)(=O)c2ccc(N)cc2)c1C [Sulfisoxazole] | 0.19 ± 0.0067
CCCCC[C@H](O)/C=C/[C@H]1[C@H](O)CC(=O)[C@@H]1CCCCCCC(=O)O [Alprostadil] | 0.154 ± 0.008
CC(C)c1nc(CN(C)C(=O)N[C@H](C(=O)N[C@@H](Cc2ccccc2)C[C@H](O)[C@H](Cc2ccccc2)NC(=O)OCc2cncs2)C(C)C)cs1 [Ritonavir] | 0.192 ± 0.013
CCN1CCC[C@H]1CNC(=O)c1c(OC)ccc(Br)c1OC [Remoxipride Hydrochloride] | 0.195 ± 0.0092
CN(C)CCN(Cc1ccc(Cl)cc1)c1ccccn1 [Chloropyramine hydrochloride] | 0.185 ± 0.02
CCCCc1oc2ccccc2c1C(=O)c1cc(I)c(OCCN(CC)CC)c(I)c1 [Amiodarone hydrochloride] | 0.185 ± 0.0075
Cc1onc(-c2ccccc2)c1-c1ccc(S(N)(=O)=O)cc1 [Valdecoxib] | 0.178 ± 0.015
NCCCCCC(=O)O [Aminocaproic acid] | 0.206 ± 0.02

Same assay, conditions: arabinose induction (level): Low; compound 0.1 mM; raw OD600 reference: median of DMSO wells 0.227, cell-free background 0.041

SMILES | growth
Cc1nnc(SCC2=C(C(=O)O)N3C(=O)[C@@H](NC(=O)Cn4cnnn4)[C@H]3SC2)s1 [Cefazolin sodium salt] | 0.237 ± 0.019
COc1ccc(CN(CCN(C)C)c2ccccn2)cc1 [Pyrilamine maleate] | 0.211 ± 0.029
CC(=O)Nc1ccc(O)cc1 [Acetaminophen] | 0.251 ± 0.027
c1ccc([C@H]2CN3CCSC3=N2)cc1 [Levamisole hydrochloride] | 0.214 ± 0.023
Brc1c(NC2=NCCN2)ccc2nccnc12 [Brimondine L-Tartrate] | 0.237 ± 0.033
Cc1ccc2c(c1)c1c3n2CCNC3CCC1 (stereo not given) [Pirlindole mesylate] | 0.201 ± 0.024
CC(C)[C@H](N)C(=O)OCCOCn1cnc2c(=O)nc(N)[nH]c21 [Valacyclovir hydrochloride] | 0.186 ± 0.021
CO[C@H]1/C=C/O[C@@]2(C)Oc3c(C)c(O)c4c(O)c(c5c(nc6cc(C)ccn65)c4c3C2=O)NC(=O)/C(C)=C\C=C\[C@H](C)[C@H](O)[C@@H](C)[C@@H](O)[C@@H](C)[C@H](OC(C)=O)[C@@H]1C [Rifaximin] | 0.0515 ± 0.0028
CCCCC1C(=O)N(c2ccccc2)N(c2ccc(O)cc2)C1=O (stereo not given) [Oxyphenbutazone] | 0.229 ± 0.044
Nc1ccc(/N=N/c2ccccc2)c(N)n1 [Phenazopyridine hydrochloride] | 0.189 ± 0.022
CN1CCCN(C(c2ccccc2)c2ccc(Cl)cc2)CC1 (stereo not given) [Homochlorcyclizine dihydrochloride] | 0.215 ± 0.039
CCCCOc1ccc(OCCCN2CCOCC2)cc1 [Pramoxine hydrochloride] | 0.226 ± 0.0093
Cc1noc(NS(=O)(=O)c2ccc(N)cc2)c1C [Sulfisoxazole] | 0.205 ± 0.022
CCCCC[C@H](O)/C=C/[C@H]1[C@H](O)CC(=O)[C@@H]1CCCCCCC(=O)O [Alprostadil] | 0.177 ± 0.032
CC(C)c1nc(CN(C)C(=O)N[C@H](C(=O)N[C@@H](Cc2ccccc2)C[C@H](O)[C@H](Cc2ccccc2)NC(=O)OCc2cncs2)C(C)C)cs1 [Ritonavir] | 0.25 ± 0.0048
CCN1CCC[C@H]1CNC(=O)c1c(OC)ccc(Br)c1OC [Remoxipride Hydrochloride] | 0.218 ± 0.039
CN(C)CCN(Cc1ccc(Cl)cc1)c1ccccn1 [Chloropyramine hydrochloride] | 0.208 ± 0.016
CCCCc1oc2ccccc2c1C(=O)c1cc(I)c(OCCN(CC)CC)c(I)c1 [Amiodarone hydrochloride] | 0.227 ± 0.0068
Cc1onc(-c2ccccc2)c1-c1ccc(S(N)(=O)=O)cc1 [Valdecoxib] | 0.229 ± 0.022
NCCCCCC(=O)O [Aminocaproic acid] | 0.28 ± 0.025
